Experimental data taken from PubChem BioAssay (EPA / NIEHS).
Calls of active or inactive are those of the source. The calls were made as follows: active = hit-call score of the fitted dose curve at least 0.9, where 1 is the maximum; inactive = score below 0.9.

What was measured:
[1] = ATG_ISRE_CIS: Attagene CIS-FACTORIAL HepG2 Assay for human Interferon Regulatory Factor 1 (IRF1) binding to an Interferon-Stimulated Response Element (ISRE) (AID 2282948); conditions: HepG2 ISRE cis-reporter (Attagene), mRNA transcription readout; actives raise or lower the signal
In short: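 Multiplexed mRNA reporter readout in human liver HepG2 cells: cis-element-driven reporters transfected, compound added for 24 h, transcripts amplified, fluorescently labelled and sized by capillary electrophoresis; curve fitting bidirectional against DMSO.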

[2] = ATG_M_32_CIS: Attagene CIS-FACTORIAL HepG2 Assay for M32 Transcription Factor (Internal Marker) (AID 2282949); conditions: HepG2 Attagene cis-factorial M32 reporter, mRNA; actives raise or lower the signal;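 also: background control marker of the multiplexed CIS panel rather than a real target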
In short: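 HepG2 human liver cells transiently transfected with cis-promoter-driven multiple reporter transcription units, dosed 24 h. Reporter mRNA quantified by RT-PCR, FAM-labelled primer extension, HpaI digest and capillary electrophoresis; bidirectional fit versus DMSO baseline.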

[3] = ATG_M_06_CIS: Attagene CIS-FACTORIAL HepG2 Assay for M06 Transcription Factor (Internal Marker) (AID 2282950); conditions: HepG2 Attagene CIS-FACTORIAL M06 internal marker reporter; actives raise or lower the signal
In short: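 Terse: HepG2, transient MRTU transfection (FuGene 6), 24 h dosing; total RNA, oligo(dT) RT, PCR, FAM label, HpaI cut, capillary electrophoresis; bidirectional fit vs DMSO baseline; background-control endpoint.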

[4] = target: Hypoxia-inducible factor 1-alpha (Homo sapiens) (UniProt Q16665); experiment: ATG_HIF1a_CIS: Attagene CIS-FACTORIAL HepG2 Assay for human Hypoxia Inducible Factor 1 (HIF1A) (AID 2282951); conditions: HepG2 Attagene cis-factorial HIF1a reporter transcription; actives raise or lower the signal
In short: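 After 24 h chemical exposure of reporter-transfected HepG2 cells, reporter cDNA was PCR-amplified, labelled by 6-FAM primer extension (2 min 95 C, 20 s 68 C, 10 min 72 C), HpaI-cut (2 h, 37 C) and analysed by CE.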

[5] = target: Hepatocyte nuclear factor 6 (Homo sapiens) (UniProt Q9UBC0); experiment: ATG_HNF6_CIS: Attagene CIS-FACTORIAL HepG2 Assay for human Hepatocyte Nuclear Factor 6 (HNF6) (AID 2282952); conditions: HepG2 Attagene cis-factorial HNF6 reporter transcription; actives raise or lower the signal
In short: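 Using cis-element reporters in HepG2 liver cells, the assay tracks endogenous factor-driven transcription 24 h post-dosing. Signal comes from 6-FAM-labelled, HpaI-digested RT-PCR fragments, with gain or loss scored against DMSO.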

[6] = ATG_MRE_CIS: Attagene CIS-FACTORIAL HepG2 Assay for human Metal Responsive Element (MRE) (AID 2282954); conditions: HepG2 MRE cis-reporter transcription, Attagene multiplex; actives raise or lower the signal
In short: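 Measured here is mRNA induction from an MRE cis-element reporter in HepG2 after 24 h, quantified by fluorescence of labelled RT-PCR products on capillary electrophoresis; gain- and loss-of-signal fits use DMSO as baseline.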

[7] = ATG_PBREM_CIS: Attagene CIS-FACTORIAL HepG2 Assay for human Phenobarbital-responsive Enhancer Module (PBREM) (AID 2282955); conditions: HepG2 PBREM cis-reporter, Attagene multiplexed transcription; actives raise or lower the signal
In short: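 Measures endogenous factor action on a phenobarbital-responsive enhancer module. HepG2 transiently carrying cis reporters, 24 h treatment, mRNA read-out by RT-PCR plus capillary electrophoresis.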

[8] = target: Paired box protein Pax-6 (Homo sapiens) (UniProt P26367); experiment: ATG_Pax6_CIS: Attagene CIS-FACTORIAL HepG2 Assay for human Paired Box 6 (PAX6) (AID 2282956); conditions: HepG2 CIS-FACTORIAL PAX6 reporter transcription, RNA readout; actives raise or lower the signal
In short: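 Fluorescent RT-PCR products separated by capillary electrophoresis report PAX6-linked promoter mRNA in HepG2 cells 24 h post-dose. Curves fitted bidirectionally, DMSO as negative control.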

[9] = ATG_PXRE_CIS: Attagene CIS-FACTORIAL HepG2 Assay for human Pregnane X Receptor Element (PXRE) (AID 2282957); conditions: HepG2 Attagene CIS-FACTORIAL PXRE reporter, mRNA; actives raise or lower the signal
In short: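 Using HepG2 transfected with multiple reporter transcription units, endogenous factor-driven transcription was scored as reporter mRNA after 24 h exposure.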

[10] = ATG_PPRE_CIS: Attagene CIS-FACTORIAL HepG2 Assay for human Peroxisome Proliferator-activated Response Element (PPRE) (AID 2282958); conditions: HepG2 PPRE cis-element reporter, Attagene transcription factor profiling; actives raise or lower the signal
In short: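 PPRE activity in HepG2: transient cis-reporter transfection, 24 h compound incubation, reporter mRNA by RT-PCR and CE fluorescence; gain/loss fitted against DMSO.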

[11] = ATG_RORE_CIS: Attagene CIS-FACTORIAL HepG2 Assay for human RAR-related Orphan Receptor Element (RORE) (AID 2282959); conditions: HepG2 Attagene cis-factorial RORE reporter, mRNA; actives raise or lower the signal
In short: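 A 24-hour exposure of transfected HepG2 hepatoma cells precedes RNA isolation and reporter RT-PCR. Labeled products are digested with HpaI and resolved by capillary electrophoresis, with gain or loss of signal scored relative to DMSO.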

[12] = ATG_Sox_CIS: Attagene CIS-FACTORIAL HepG2 Assay for human SRY-box transcription factor (SOX) (AID 2282960); conditions: HepG2 Attagene cis-factorial SOX reporter, mRNA; actives raise or lower the signal
In short: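 HepG2, cis reporter units, 24 h exposure. Reporter mRNA: RT-PCR → FAM labelling → HpaI → CE fluorescence. Bidirectional fit vs DMSO.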

[13] = target: Transcription factor Sp1 (Homo sapiens) (UniProt P08047); experiment: ATG_Sp1_CIS: Attagene CIS-FACTORIAL HepG2 Assay for human Specificity Protein 1 (Sp1) (AID 2282961); conditions: HepG2 Sp1 cis-reporter transcription, actives raise or lower the signal
In short: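 Liver-derived HepG2 cells, cis-element reporter library, 24 h treatment; RNA isolated, cDNA amplified with reporter-specific primers, FAM-labeled fragments sized on capillary analyzer. DMSO baseline, bidirectional curve fit.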

[14] = ATG_SREBP_CIS: Attagene CIS-FACTORIAL HepG2 Assay for human Sterol Regulatory Element Binding (SREBP) (AID 2282962); conditions: HepG2 Attagene cis-factorial SREBP reporter, mRNA; actives raise or lower the signal
In short: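 Endogenous factor activity is measured in HepG2 through multiplexed reporter units under cis-element control. Following a 24 h incubation, reporter transcripts are reverse-transcribed, PCR-amplified and sized by capillary electrophoresis; activity is fitted in both directions relative to DMSO.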

[15] = target: Signal transducer and activator of transcription 3 (Homo sapiens) (UniProt P40763); experiment: ATG_STAT3_CIS: Attagene CIS-FACTORIAL HepG2 Assay for human Signal Transducer and Activator of Transcription 3 (STAT3) (AID 2282963); conditions: HepG2, Attagene cis-factorial STAT3 reporter transcription; actives raise or lower the signal
In short: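 Fluorescence intensity of 6-FAM-labelled reporter fragments, separated by capillary electrophoresis after RT-PCR, gave the signal. Cells were HepG2 transfected with cis-element reporter units and treated 24 h; fitting was bidirectional relative to DMSO.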

[16] = ATG_TA_CIS: Attagene CIS-FACTORIAL HepG2 Assay for human TA Basal Promoter (AID 2282964); conditions: HepG2 Attagene CIS-factorial TA basal promoter reporter; actives raise or lower the signal
In short: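 Transfected HepG2, 24 h compound exposure; RNA → RT-PCR → FAM primer extension → HpaI cut → CE fluorescence. Gain/loss-of-signal fitted against DMSO negative control. Background-control readout.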

[17] = ATG_TCF_b_cat_CIS: Attagene CIS-FACTORIAL HepG2 Assay for human T-Cell-Factor with beta-catenin (TCF/b-cat) (AID 2282965); conditions: HepG2 TCF/beta-catenin cis-reporter transcription, actives raise or lower the signal
In short: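 Cells of the HepG2 line carry transiently transfected reporter units whose promoters respond to endogenous factors. Twenty-four hours post-dosing, reporter mRNA induction is measured by fluorescent RT-PCR and capillary electrophoresis, with DMSO as baseline.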

[18] = ATG_TAL_CIS: Attagene CIS-FACTORIAL HepG2 Assay for human TAL Basal Promoter (AID 2282966); conditions: HepG2 Attagene cis-factorial TAL promoter reporter; actives raise or lower the signal;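 also: background control endpoint measuring basal TAL promoter reporter mRNA not a specific factor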
In short: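 After 24 hours of chemical exposure, transfected HepG2 cells yielded RNA that was converted to 6-FAM-labelled, HpaI-digested reporter fragments for capillary electrophoresis. Values derive from bidirectional fitting against DMSO controls.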

[19] = ATG_TGFb_CIS: Attagene CIS-FACTORIAL HepG2 Assay for human Transforming Growth Factor (TGF) (AID 2282967); conditions: HepG2 Attagene CIS TGFb reporter, mRNA transcription; actives raise or lower the signal
In short: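 Readout: fluorescently labeled reporter cDNA fragments resolved by capillary electrophoresis after RT-PCR. Transfected HepG2 cells dosed for 24 h; endogenous TF activity at TGFB1-linked cis element; gain or loss fitted relative to DMSO.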

Sequence of Paired box protein Pax-6 (Homo sapiens) (P26367 whole entry, looked up): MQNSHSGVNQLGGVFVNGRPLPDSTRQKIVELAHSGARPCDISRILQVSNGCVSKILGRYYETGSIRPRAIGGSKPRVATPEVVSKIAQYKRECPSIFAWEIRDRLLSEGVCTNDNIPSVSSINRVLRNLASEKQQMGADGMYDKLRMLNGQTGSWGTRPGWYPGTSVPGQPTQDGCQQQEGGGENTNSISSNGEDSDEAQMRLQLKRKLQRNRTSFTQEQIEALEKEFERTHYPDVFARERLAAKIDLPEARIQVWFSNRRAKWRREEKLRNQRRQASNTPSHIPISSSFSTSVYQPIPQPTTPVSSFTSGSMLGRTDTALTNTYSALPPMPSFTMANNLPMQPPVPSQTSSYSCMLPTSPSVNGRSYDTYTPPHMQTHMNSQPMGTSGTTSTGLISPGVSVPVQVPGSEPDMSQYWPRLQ
Sequence of Hypoxia-inducible factor 1-alpha (Homo sapiens) (Q16665 whole entry, looked up): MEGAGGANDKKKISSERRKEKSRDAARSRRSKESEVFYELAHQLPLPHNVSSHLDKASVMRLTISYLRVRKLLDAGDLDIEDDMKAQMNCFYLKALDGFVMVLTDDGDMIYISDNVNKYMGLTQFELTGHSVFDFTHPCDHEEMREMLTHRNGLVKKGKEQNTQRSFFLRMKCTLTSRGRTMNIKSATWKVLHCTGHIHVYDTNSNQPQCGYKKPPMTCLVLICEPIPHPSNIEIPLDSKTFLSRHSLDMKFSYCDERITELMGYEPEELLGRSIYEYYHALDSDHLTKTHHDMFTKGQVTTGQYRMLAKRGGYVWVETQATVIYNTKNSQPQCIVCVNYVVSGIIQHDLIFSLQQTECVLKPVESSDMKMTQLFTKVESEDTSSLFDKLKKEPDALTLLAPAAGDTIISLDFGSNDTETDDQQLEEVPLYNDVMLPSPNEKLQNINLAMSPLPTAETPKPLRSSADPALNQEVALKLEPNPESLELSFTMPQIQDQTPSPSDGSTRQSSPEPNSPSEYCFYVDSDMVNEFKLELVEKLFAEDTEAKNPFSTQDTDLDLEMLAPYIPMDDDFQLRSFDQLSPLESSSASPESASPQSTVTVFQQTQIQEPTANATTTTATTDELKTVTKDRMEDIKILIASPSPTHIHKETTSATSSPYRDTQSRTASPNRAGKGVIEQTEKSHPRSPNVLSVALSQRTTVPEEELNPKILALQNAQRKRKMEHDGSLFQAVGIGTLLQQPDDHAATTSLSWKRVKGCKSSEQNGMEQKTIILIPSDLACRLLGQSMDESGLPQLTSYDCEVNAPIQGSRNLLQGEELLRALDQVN
Sequence of Transcription factor Sp1 (Homo sapiens) (P08047 whole entry, looked up, the tested form may be a part): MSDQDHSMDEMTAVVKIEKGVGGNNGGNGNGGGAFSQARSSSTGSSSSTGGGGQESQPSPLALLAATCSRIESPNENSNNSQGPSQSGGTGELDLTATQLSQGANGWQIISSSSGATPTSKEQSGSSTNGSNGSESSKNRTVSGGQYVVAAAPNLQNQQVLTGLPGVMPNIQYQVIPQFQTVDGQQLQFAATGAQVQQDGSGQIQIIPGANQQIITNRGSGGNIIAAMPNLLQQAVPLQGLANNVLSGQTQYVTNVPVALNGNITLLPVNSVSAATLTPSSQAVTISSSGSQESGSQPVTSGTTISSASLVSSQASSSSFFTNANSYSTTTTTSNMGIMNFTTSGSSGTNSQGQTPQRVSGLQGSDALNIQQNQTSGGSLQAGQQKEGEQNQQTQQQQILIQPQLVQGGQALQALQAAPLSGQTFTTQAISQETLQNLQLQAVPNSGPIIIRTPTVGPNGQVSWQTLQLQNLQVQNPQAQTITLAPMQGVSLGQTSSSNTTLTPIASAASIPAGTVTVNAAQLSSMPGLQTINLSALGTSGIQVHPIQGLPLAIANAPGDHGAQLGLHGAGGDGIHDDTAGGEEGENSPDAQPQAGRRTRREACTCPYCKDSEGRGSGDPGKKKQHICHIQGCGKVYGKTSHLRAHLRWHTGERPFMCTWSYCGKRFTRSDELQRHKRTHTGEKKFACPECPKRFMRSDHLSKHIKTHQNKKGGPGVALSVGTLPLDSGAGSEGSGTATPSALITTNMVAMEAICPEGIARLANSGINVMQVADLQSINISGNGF
Sequence of Signal transducer and activator of transcription 3 (Homo sapiens) (P40763 whole entry, looked up, the tested form may be a part): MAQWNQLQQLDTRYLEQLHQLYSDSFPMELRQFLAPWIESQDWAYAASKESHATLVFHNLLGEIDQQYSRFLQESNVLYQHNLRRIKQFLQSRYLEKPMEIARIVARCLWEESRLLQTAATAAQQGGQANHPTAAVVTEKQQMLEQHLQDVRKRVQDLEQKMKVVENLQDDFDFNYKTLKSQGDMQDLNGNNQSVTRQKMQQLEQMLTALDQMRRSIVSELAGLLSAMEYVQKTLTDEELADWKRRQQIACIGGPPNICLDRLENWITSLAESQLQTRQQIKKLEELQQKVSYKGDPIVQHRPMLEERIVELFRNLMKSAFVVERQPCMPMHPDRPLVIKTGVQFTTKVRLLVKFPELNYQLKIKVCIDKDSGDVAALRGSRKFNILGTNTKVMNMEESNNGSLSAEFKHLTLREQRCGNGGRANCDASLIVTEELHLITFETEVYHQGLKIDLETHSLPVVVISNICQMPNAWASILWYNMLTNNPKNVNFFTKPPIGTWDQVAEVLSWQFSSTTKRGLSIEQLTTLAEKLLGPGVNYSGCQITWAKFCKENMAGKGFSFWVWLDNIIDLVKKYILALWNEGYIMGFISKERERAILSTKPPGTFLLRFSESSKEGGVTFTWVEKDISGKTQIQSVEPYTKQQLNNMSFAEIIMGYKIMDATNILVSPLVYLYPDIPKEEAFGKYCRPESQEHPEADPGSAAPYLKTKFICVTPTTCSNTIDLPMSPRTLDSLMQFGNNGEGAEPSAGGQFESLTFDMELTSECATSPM
Sequence of Hepatocyte nuclear factor 6 (Homo sapiens) (Q9UBC0 whole entry, looked up, the tested form may be a part): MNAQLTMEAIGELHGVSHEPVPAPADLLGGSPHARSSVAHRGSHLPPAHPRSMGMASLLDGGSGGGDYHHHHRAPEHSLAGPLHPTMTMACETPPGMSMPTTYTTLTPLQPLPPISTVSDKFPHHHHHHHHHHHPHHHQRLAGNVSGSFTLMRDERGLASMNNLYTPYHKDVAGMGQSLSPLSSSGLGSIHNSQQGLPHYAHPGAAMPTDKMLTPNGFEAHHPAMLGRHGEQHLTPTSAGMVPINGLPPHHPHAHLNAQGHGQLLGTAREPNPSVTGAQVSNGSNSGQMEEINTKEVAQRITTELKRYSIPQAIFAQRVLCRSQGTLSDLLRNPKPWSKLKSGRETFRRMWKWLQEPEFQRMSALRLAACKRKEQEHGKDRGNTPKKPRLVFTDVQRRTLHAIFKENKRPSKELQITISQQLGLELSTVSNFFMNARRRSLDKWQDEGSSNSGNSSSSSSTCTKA

CCCSP(=S)(OCC)Oc1ccc(Cl)cc1Cl (stereo unspecified)
outcome [1]: inactive
outcome [2]: inactive
outcome [3]: inactive
outcome [4]: inactive
outcome [5]: inactive
outcome [6]: inactive
outcome [7]: inactive
outcome [8]: inactive
AC50 [9]: 2.72 µM (active)
outcome [10]: inactive
outcome [11]: inactive
outcome [12]: inactive
outcome [13]: inactive
outcome [14]: inactive
outcome [15]: inactive
outcome [16]: inactive
outcome [17]: inactive
outcome [18]: inactive
AC50 [19]: 137 µM (active)

COC(=O)Nc1cccc(OC(=O)Nc2cccc(C)c2)c1
outcome [1]: inactive
outcome [2]: inactive
outcome [3]: inactive
outcome [4]: inactive
outcome [5]: inactive
outcome [6]: inactive
outcome [8]: inactive
outcome [9]: inactive
outcome [10]: inactive
outcome [11]: inactive
outcome [12]: inactive
outcome [13]: inactive
outcome [14]: inactive
outcome [15]: inactive
outcome [16]: inactive
outcome [17]: inactive
outcome [19]: inactive

O=S(=O)(c1ccc(Cl)cc1)c1cc(Cl)c(Cl)cc1Cl
outcome [1]: inactive
outcome [2]: inactive
outcome [3]: inactive
outcome [4]: inactive
outcome [5]: inactive
outcome [6]: inactive
outcome [7]: inactive
outcome [8]: inactive
AC50 [9]: 1.59 µM (active)
outcome [10]: inactive
outcome [11]: inactive
outcome [12]: inactive
outcome [13]: inactive
AC50 [14]: 14.5 µM (active)
outcome [15]: inactive
outcome [16]: inactive
outcome [17]: inactive
outcome [18]: inactive
outcome [19]: inactive

Cc1cccc(N=Nc2ccc(N(C)C)cc2)c1
outcome [1]: inactive
outcome [2]: inactive
outcome [3]: inactive
outcome [4]: inactive
outcome [5]: inactive
outcome [6]: inactive
outcome [7]: inactive
AC50 [9]: 10.5 µM (active)
outcome [10]: inactive
outcome [11]: inactive
outcome [12]: inactive
outcome [14]: inactive
outcome [15]: inactive
outcome [16]: inactive
outcome [17]: inactive
outcome [19]: inactive

Oc1c(Br)cc(Br)cc1Br
outcome [1]: inactive
outcome [2]: inactive
outcome [3]: inactive
outcome [4]: inactive
outcome [5]: inactive
AC50 [6]: 78.7 µM (active)
AC50 [7]: 20.9 µM (active)
outcome [8]: inactive
AC50 [9]: 5.82 µM (active)
AC50 [10]: 51.2 µM (active)
AC50 [11]: 40.6 µM (active)
outcome [12]: inactive
AC50 [13]: 25.9 µM (active)
outcome [14]: inactive
outcome [15]: inactive
AC50 [16]: 65.7 µM (active)
outcome [17]: inactive
outcome [18]: inactive
AC50 [19]: 156 µM (active)

CCOP(=S)(OCC)SCSc1cc(Cl)ccc1Cl
outcome [1]: inactive
outcome [2]: inactive
outcome [3]: inactive
outcome [4]: inactive
outcome [5]: inactive
outcome [6]: inactive
outcome [7]: inactive
outcome [8]: inactive
outcome [9]: inactive
outcome [10]: inactive
outcome [11]: inactive
outcome [12]: inactive
outcome [13]: inactive
outcome [14]: inactive
outcome [15]: inactive
outcome [17]: inactive
outcome [18]: inactive
outcome [19]: inactive

OC(Cc1ccccc1Cl)(Cn1[nH]cnc1=S)C1(Cl)CC1 (stereo unspecified)
AC50 [1]: 100 µM (active)
outcome [2]: inactive
outcome [3]: inactive
outcome [4]: inactive
outcome [5]: inactive
AC50 [6]: 77.6 µM (active)
AC50 [7]: 21.7 µM (active)
outcome [8]: inactive
AC50 [9]: 4.27 µM (active)
outcome [11]: inactive
AC50 [12]: 145 µM (active)
outcome [13]: inactive
outcome [14]: inactive
outcome [15]: inactive
outcome [16]: inactive
outcome [17]: inactive
outcome [18]: inactive
outcome [19]: inactive

C=C(C)C(=O)OCC(CC)CCCC (stereo unspecified)
outcome [1]: inactive
outcome [2]: inactive
outcome [3]: inactive
outcome [4]: inactive
outcome [5]: inactive
outcome [6]: inactive
outcome [8]: inactive
outcome [9]: inactive
outcome [11]: inactive
outcome [12]: inactive
outcome [13]: inactive
outcome [14]: inactive
outcome [15]: inactive
outcome [16]: inactive
outcome [17]: inactive
